The values that follow come from the supplement of paper PMC9399229.

Structures can show the parent of a compound that is named as a salt. In all, about 1,900 compounds were measured (“relative cell viability (CellTiter-Glo), compound plus cabozantinib, relative to the cabozantinib arm (arm median 1.05; reference not stated)”: median about 1.1, lowest 2% from about 0.15 on). The full list was thinned out, with the lowest values kept by preference.

The subject of the assay is Hep3B. The experiment in a line: relative cell viability (CellTiter-Glo), compound plus cabozantinib, relative to the cabozantinib arm (arm median 1.05; reference not stated) (fraction); higher = more viable cells (less growth inhibition). As to conditions: cabozantinib 2 µM; 4 days. (In general: In ATP-based viability assays light output follows the ATP content of the culture.)
As to `Cc1onc(-c2ccccc2Cl)c1C(=O)N[C@@H]1C(=O)N2[C@@H]1SC(C)(C)[C@@H]2C(=O)O` [Cloxacillin Sodium], the relative cell viability worked out at 1.1.
For `C=C1CC[C@H](O)C/C1=C/C=C1\CCC[C@]2(C)[C@@H]([C@H](C)CCCC(C)(C)O)CC[C@@H]12` [Calcifediol], the relative cell viability is 0.993.
`CC[C@H](C)C[C@H](C)CCCCCCCCC(=O)N[C@H]1C[C@@H](O)[C@@H](NCCN)NC(=O)[C@@H]2[C@@H](O)CCN2C(=O)[C@H]([C@H](O)CCN)NC(=O)[C@H]([C@H](O)[C@@H](O)c2ccc(O)cc2)NC(=O)[C@@H]2C[C@@H](O)CN2C(=O)[C@H]([C@@H](C)O)NC1=O` [Caspofungin Acetate]: the relative cell viability is 1.1.
As for `Nc1ncnc2n[nH]c(Nc3ccc(F)cc3)c12`, the relative cell viability was 1.05.
For `Cc1ccc(C(=O)Nc2ccc(CN3CCN(C)CC3)c(C(F)(F)F)c2)cc1C#Cc1cnc2cccnn12`, the relative cell viability is 0.127.
With `Cc1ccc(C(=O)Nc2ccc(CN3CCN(C)CC3)c(C(F)(F)F)c2)cc1C#Cc1cnc2[nH]ncc2c1` the figure was 0.279; with `Cc1ccc(NC(=O)c2ccc(CN3CC[C@H](N(C)C)C3)c(C(F)(F)F)c2)cc1Nc1nccc(-c2cncnc2)n1` [Bafetinib (INNO-406)], 1.05.
With `CC(C)(F)C[C@H](N[C@@H](c1ccc(-c2ccc(S(C)(=O)=O)cc2)cc1)C(F)(F)F)C(=O)NC1(C#N)CC1` [Odanacatib (MK-0822)] the figure was 1.15; with `CN1CCc2c(c3ccccc3n2Cc2ccc(C(=O)NO)cc2)C1` [Tubastatin A], 1.16.
Turning to `Cn1cc(CNCC2CCN(c3ncc(C(=O)NO)cn3)CC2)c2ccccc21`, the relative cell viability came to 0.121.
Under `CN1CCc2c(c3ccccc3n2Cc2ccc(C(=O)NO)cc2)C1` [Tubastatin A HCl] stands 1.01; under `COc1cc(C(=O)NS(=O)(=O)c2ccccc2C)ccc1Cc1cn(C)c2ccc(NC(=O)OC3CCCC3)cc12` [Zafirlukast], 0.9; under `C[C@H](NCc1ccc(OCc2cccc(F)c2)cc1)C(N)=O` [Safinamide Mesylate], 1.22.
Under `OC[C@H]1O[C@@H](OCCc2ccc(O)cc2)[C@H](O)[C@@H](O)[C@@H]1O` [Salidroside] stands 0.974; under `C[C@H]1O[C@H](O[C@H]2[C@H](O)[C@@H](O)[C@@H](O[C@H]3[C@H](O)[C@@H](O)C(O)O[C@@H]3CO)O[C@@H]2CO)[C@H](O)[C@@H](O)[C@@H]1N[C@H]1C=C(CO)[C@@H](O)[C@H](O)[C@H]1O` (some centres not stated) [Acarbose], 1.21; under `O=C1c2cccc(O)c2C(=O)c2c(O)cc(CO)cc21` [Aloe-emodin], 1.04.
With `O=C1c2c(O)ccc(O)c2C(=O)c2c(NCCNCCO)ccc(NCCNCCO)c21` [Mitoxantrone HCl] the figure was 0.0809; with `O=C1c2c(O)ccc(O)c2C(=O)c2c(NCCNCCO)ccc(NCCNCCO)c21` [Mitoxantrone], 0.0306; with `COc1cc([C@@H]2c3cc4c(cc3[C@@H](O[C@@H]3O[C@@H]5CO[C@@H](c6cccs6)O[C@H]5[C@H](O)[C@H]3O)[C@H]3COC(=O)[C@H]23)OCO4)cc(OC)c1O` [Teniposide], 0.104.
As to `COc1cc([C@@H]2c3cc4c(cc3[C@@H](O[C@@H]3O[C@@H]5CO[C@@H](C)O[C@H]5[C@H](O)[C@H]3O)[C@H]3COC(=O)[C@H]23)OCO4)cc(OC)c1O` [Etoposide], the relative cell viability is 0.923.
With `O=C(O)CC1CC(c2ccccc2)=NO1` (configuration not stated) the figure was 1.1; with `CC(C(O)c1ccc(O)cc1)N1CCC(Cc2ccccc2)CC1` (configuration not stated) [Ifenprodil Tartrate], 1.13.
Under `CS(=O)(=O)CCNCc1ccc(-c2ccc3ncnc(Nc4ccc(OCc5cccc(F)c5)c(Cl)c4)c3c2)o1` [Lapatinib] stands 0.971; under `CS(=O)(=O)CCNCc1ccc(-c2ccc3ncnc(Nc4ccc(OCc5cccc(F)c5)c(Cl)c4)c3c2)o1`, 1.03; under `CCS(=O)(=O)Nc1ccc2c(c1)/C(=C(/Nc1ccc(CN3CCCCC3)cc1)c1ccccc1)C(=O)N2` [Hesperadin], 0.123.
On to `CN(C)Cc1cccc(N/C(=C2\C(=O)Nc3cc(C(N)=O)ccc32)c2ccccc2)c1`, for which the relative cell viability came out at 0.924.
On to `COC(=O)c1ccc2c(c1)NC(=O)/C2=C(\Nc1ccc(N(C)C(=O)CN2CCN(C)CC2)cc1)c1ccccc1` [Nintedanib (BIBF 1120)], for which the relative cell viability came to 0.806.
With `O=C1NCC2(CCN(CCc3ccccc3)CC2)O1` [Fenspiride HCl] the figure was 1.16; with `CC(=O)Nc1ccc(C(=O)Nc2ccccc2N)cc1` [CI994 (Tacedinaline)], 1.14; with `CC(C)[C@H](C(=O)Nc1ccc(C(=O)NO)cc1)c1ccccc1`, 0.142.
Regarding `CCCCN(Cc1ccc(C(=O)NO)cc1)C(=O)Nc1ccccc1` [Nexturastat A], the relative cell viability worked out at 0.953.
With `CC(C(=O)O)c1ccc2c(c1)Cc1cccnc1O2` (configuration not stated) [Pranoprofen] the figure was 1.
With `CNC(=O)c1ccccc1Nc1nc(Nc2ccc(N3CCOCC3)cc2OC)ncc1Cl` the figure was 0.155; with `COc1cc(N2CCC(N)CC2)ccc1Nc1ncc(Cl)c(-c2c[nH]c3ccccc23)n1`, 0.119.
With `CCOc1cc(N2CCC(O)CC2)ccc1Nc1ncc2c(n1)N(C)c1ccccc1C(=O)N2C` the figure was 1.09; with `CC/C(=C(/CC)c1ccc(O)cc1)c1ccc(O)cc1` [Diethylstilbestrol], 1.21; with `CCCCNc1ncc(C(=O)NCc2ccc(-n3ccnc3)cc2)c(NC2CCC(O)CC2)n1` (configuration not stated), 0.996.
Consider `Cc1cc(C#N)cc(C)c1Oc1nc(Nc2ccc(C#N)cc2)nc(N)c1Br` [Etravirine (TMC125)], for which the relative cell viability was found to be 1.23.
Consider `COc1ccc(-c2cnc3c(-c4cccc5ncccc45)cnn3c2)cc1`, for which the relative cell viability was 1.08.
`c1cc(-c2cnn3cc(-c4ccc(N5CCNCC5)cc4)cnc23)c2cccnc2c1`: the relative cell viability was 0.148.
For the compound `COc1cc(-c2cc(-c3ccc(N4CCNCC4)cc3)cnc2C)cc(OC)c1OC`, the relative cell viability amounted to 1.01.
With `CS(=O)(=O)N1CCc2c(-c3cnc(N)nc3)nc(N3CCOCC3)nc21` the figure was 0.228; with `CNC(=O)c1ccccc1Nc1cc(Nc2ccc(N3CCOCC3)cc2OC)ncc1C(F)(F)F`, 1.05.
As for `CCCCCCCCCCCC[N+](C)(C)CCOc1ccccc1` [Domiphen Bromide], the relative cell viability stood at 1.02.
With `Cc1[nH]c2ccccc2c1CCNCc1ccc(/C=C/C(=O)NO)cc1` [Panobinostat (LBH589)] the figure was 0.108; with `Cc1[nH]c2ccccc2c1CCNC(=O)c1cccs1`, 1.18.
Under `Cc1ccc([N+](=O)[O-])cc1S(=O)(=O)N(C)/N=C/c1cnc2ccc(Br)cn12` stands 0.113; under `CCN(CC)C(=S)SSC(=S)N(CC)CC` [Disulfiram], 0.0898; under `Oc1ncnc2[nH]ncc12` [Allopurinol], 0.992.
With `CC(C)[C@H]1CC[C@H](C(=O)N[C@H](Cc2ccccc2)C(=O)O)CC1` [Nateglinide] the figure was 1.13.
Regarding `CC(C)(C)c1nc(-c2cccc(NS(=O)(=O)c3c(F)cccc3F)c2F)c(-c2ccnc(N)n2)s1`, the relative cell viability was determined as 0.993.
With `CC(C)N(CCCNC(=O)Nc1ccc(C(C)(C)C)cc1)C[C@H]1O[C@@H](n2ccc3c(N)ncnc32)[C@H](O)[C@@H]1O` the figure was 1.07.
In the case of `O=C1c2c(O)cc(O)cc2O[C@H](c2cc(O)c(O)c(O)c2)[C@H]1O` [Dihydromyricetin], the relative cell viability was found to be 0.985.
As to `CC(C)[C@H](O)C(=O)N[C@@H](C)C(=O)N[C@@H]1C(=O)N(C)CCc2ccccc21`, the relative cell viability came to 1.01.
In the case of `CCN(c1cc(-c2ccc(CN3CCOCC3)cc2)cc(C(=O)NCc2c(C)cc(C)[nH]c2=O)c1C)C1CCOCC1`, the relative cell viability came out at 0.911.
In the case of `CN1CCN(CCCNc2ncc(Cl)c(-c3cc4c(C(=O)NC5CC5)cccc4s3)n2)CC1`, the relative cell viability stood at 1.1.
With `CCNC(=O)CCC/C=C\C[C@@H]1[C@@H](/C=C/[C@@H](O)CCc2ccccc2)[C@H](O)C[C@@H]1O` [Bimatoprost] the figure was 1.16; with `C[C@H]1CO[C@@H]2Cn3cc(C(=O)NCc4ccc(F)cc4F)c(=O)c(O)c3C(=O)N12`, 1.1; with `Cc1noc(NS(=O)(=O)c2ccc(N)cc2)c1C` [Sulfisoxazole], 1.01.
As for `CCOc1nc2cccc(C(=O)OCc3oc(=O)oc3C)c2n1Cc1ccc(-c2ccccc2-c2noc(=O)[nH]2)cc1` [Azilsartan Medoxomil], the relative cell viability turned out to be 1.22.
Regarding `O=C(Nc1ncc(SCCN2CCCC2)s1)[C@]1(c2ccc(S(=O)(=O)C3CC3)cc2)C[C@H]1C1CCCCC1`, the relative cell viability came out at 0.963.
With `CCOc1cc(C(=O)N2CCC(N3CCN(C)CC3)CC2)ccc1Nc1ncc2c(n1)N(C1CCCC1)c1ccccc1C(=O)N2C` the figure was 0.703; with `CC(C=CC1(O)C(C)=CC(=O)CC1(C)C)=CC(=O)O` (configuration not stated) [Abscisic Acid (Dormin)], 1.08.
Under `O=c1c2ccccc2oc2ccccc12` [Xanthone] stands 1.08.
In the case of `Cc1cc(F)c(Nc2ncnc3cc(OCc4ccccc4)ccc23)cc1O`, the relative cell viability is 1.05.
Consider `O=NO` [Sodium Nitrite], for which the relative cell viability was 1.09.
Under `CCc1c(C(=O)NCCc2ccc(N3CCCCC3)cc2)[nH]c2ccc(Cl)cc12` stands 0.997; under `CC(C)(C#N)c1cc(Cn2cncn2)cc(C(C)(C)C#N)c1` [Anastrozole], 1.1; under `C/C(O)=C(\C#N)C(=O)Nc1ccc(C(F)(F)F)cc1` [Teriflunomide], 0.922.
With `CC[C@H](c1ccc(O)cc1)[C@@H](CC)c1ccc(O)cc1` [Hexestrol] the figure was 1.19; with `CC(C(=O)O)c1ccc2c(c1)CC(=O)c1ccccc1S2` (configuration not stated) [Zaltoprofen], 1.17.
Under `CSc1cccc(Nc2ncc3cc(-c4c(Cl)cccc4Cl)c(=O)n(C)c3n2)c1` stands 0.748; under `OCC(CO)N[C@H]1C[C@](O)(CO)[C@@H](O)[C@H](O)[C@H]1O` [Voglibose], 1.28.
As to `Nc1nc(O)c2ncn(CCC(CO)CO)c2n1` [Penciclovir], the relative cell viability worked out at 1.08.
With `CC(ONC(=O)c1cc(C(F)(F)F)cc(C(F)(F)F)c1)C(=O)Nc1ccc(Cl)cc1` (configuration not stated) the figure was 1.15; with `O=C(Nc1cc(C(F)(F)F)cc(C(F)(F)F)c1)c1cc(Cl)ccc1O`, 0.122; with `O=C(Nc1ccccc1)c1ccccc1O` [Salicylanilide], 1.1.
